Results from the supplement of paper PMC11219838.
A number with no mark means an inactive call.

Each molecule was assayed on Caenorhabditis elegans L1 (N2) (assay: survival and reproduction score of C. elegans L1 (0: 0-10 living worms, 1: 11-20, 2: 21-50, 3: >50, 4: overgrown) (score 0-4); higher = more worms, less nematicidal, active = 1 or less; extreme values may be limits of the assay). Settings: 60 µM; 6 days; temperature: 20 °C.
In short: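 Each 96-well well received about 20 synchronized N2 L1 worms of C. elegans, E. coli HB101 and liquid NGM, plus compound pinned to 60 µM final (0.6% v/v DMSO). Sealed plates were incubated with shaking at 200 rpm, 20 °C, for 6 days. Survival and reproduction were rated under a dissection microscope as an ordinal score of living worms per well, averaged across biological replicates. The scale spanned 0 (0–10 worms) to 4 (overgrown, starved), and there were two replicates.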

**Q.** Which “survival and reproduction score” value does the source give for `Clc1ccc(-c2nc(-c3ccccc3Br)no2)cc1` here?
**A.** 3.5

**Q.** For `Cc1ccc(-c2nc(-c3ccc(F)cc3)no2)cc1`, which “survival and reproduction score” value is on record?
**A.** 0 (active)

**Q.** `Clc1ccc(-c2noc(COc3ccccc3Cl)n2)cc1` was tested. Which “survival and reproduction score” value did it give?
**A.** 4

**Q.** With `COc1nc(C)ccc1-c1noc(-c2ccccc2Cl)n1` as the molecule, how does the “survival and reproduction score” value read?
**A.** 4

**Q.** For `Clc1ccc(-c2nnc(SCc3ccccc3)o2)c(Cl)c1`, which “survival and reproduction score” value is on record?
**A.** 4

**Q.** With `Cc1ccc(-c2nnc(SCC(=O)Nc3ccccc3)o2)cc1` as the molecule, how does the “survival and reproduction score” value read?
**A.** 4

**Q.** With `COc1ccccc1OCc1nc(-c2ccc(Br)cc2)no1` as the molecule, how does the “survival and reproduction score” value read?
**A.** 4

**Q.** Which “survival and reproduction score” value does the source give for `Cc1ccoc1-c1nnc(-c2ccco2)o1` here?
**A.** 3.5

**Q.** Which “survival and reproduction score” value does the source give for `COc1ccc(OC(C)c2nc(-c3cccnc3)no2)cc1` (centres undefined) here?
**A.** 4

**Q.** Which “survival and reproduction score” value does the source give for `CCNC(=O)c1ccccc1-c1nc(-c2ccc(F)cc2)no1` here?
**A.** 2

**Q.** How did the “survival and reproduction score” value turn out when `Clc1cccc(-c2nc(-c3ccccc3Cl)no2)c1` was run?
**A.** 4

**Q.** Which “survival and reproduction score” value does the source give for `CCN(Cc1ccccc1)C(=O)c1ccccc1-c1nc(-c2cccc(C)c2)no1` here?
**A.** 4

**Q.** `COc1ccc(CC(=O)Nc2ccc(-c3noc(COc4cccc(C)c4C)n3)cc2)cc1` was tested. Which “survival and reproduction score” value did it give?
**A.** 4

**Q.** How did the “survival and reproduction score” value turn out when `Cc1ccc(-c2nnc(SCc3ccccc3F)o2)cc1` was run?
**A.** 4

**Q.** How did the “survival and reproduction score” value turn out when `CCOc1ccc(-c2nc(-c3cccnc3)no2)cc1OCC` was run?
**A.** 4

**Q.** For `Brc1ccc(-c2noc(CSc3ccccc3)n2)cc1`, which “survival and reproduction score” value is on record?
**A.** 0 (active)

**Q.** For `Fc1ccc(-c2noc(-c3ccc(Cl)cc3)n2)cc1`, which “survival and reproduction score” value is on record?
**A.** 1 (active)

**Q.** With `c1ccc(-c2noc(COc3ccc4c(c3)CCCC4)n2)cc1` as the molecule, how does the “survival and reproduction score” value read?
**A.** 4

**Q.** With `Clc1ccccc1OCc1nc(-c2cccs2)no1` as the molecule, how does the “survival and reproduction score” value read?
**A.** 4
